We go through seven compounds from PubChem BioAssay (NCATS).

A number with no mark means an inactive call. Inconclusive results are not listed. Active and inactive are the calls of the source. Unless noted, calls come from the whole dose curve; as a rule, active = well fitted curve in the direction sought with a large enough effect; inconclusive = small, poorly fitted or top-dose-only effect, or another doubt; inactive = no such curve, though single readings can be large; an effect the other way counts as inactive or inconclusive.

The nature of assay [1]: Cell Viability - BJ (AID 421; calls by dose curve;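 note: potency is the fitted concentration of half-maximal effect; cells exposed to compound for 40 hours at 37 °C before readout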). To be noted: BJ fibroblast viability, qHTS. The essentials:
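Quantitative HTS: ATP depletion in BJ cells after 40 hr compound exposure in complete culture medium, detected with CellTiter-Glo; AC50 from standard Hill fits.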

Assay [2] in a line: Cell Viability - Hek293 (AID 427;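 active = compounds whose dose-response curve shows a full or clear partial loss of cell viability, called from curve shape rather than a numeric limit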;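 note: potency is the fitted concentration of half-maximal effect; cells exposed to compound for 40 hours at 37 °C before reading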). To be noted: qHTS. An outline of the steps:
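AC50 values derive from Hill-modelled concentration-response of ATP-based luminescence, normalized between DMSO-only and 100 uM tamoxifen controls. Cells were exposed in complete culture medium for 40 hr at 37 °C before detection.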

Assay [3] is described as follows: Cell Viability - HepG2 (AID 433; calls by dose curve;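 note: potency is the fitted concentration of half-maximal effect; potency for ATP loss meaning cytotoxicity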). To be noted: qHTS. The essentials:
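Cytotoxicity is scored as loss of intracellular ATP in HepG2 cells exposed to compounds for 40 h. Concentration-response curves, normalized to DMSO and 100 uM tamoxifen, give AC50 values.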

The nature of assay [4]: Cell Viability - MRC5 (AID 434; calls by dose curve;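 note: potency is the fitted concentration of half-maximal effect; potency reflects cytotoxicity seen as loss of intracellular ATP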). The following applies: MRC5 lung fibroblast viability, qHTS. The essentials: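 MRC5 normal human lung fibroblasts, 1500 cells/well, exposed to compound for 40 hr at 37 C. Cellular ATP was read by CellTiter-Glo luminescence; data normalized to DMSO and 100 uM tamoxifen, with AC50 from Hill fits.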
The nature of assay [5]: Cell Viability - SK-N-SH (AID 435; calls by dose curve;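 note: potency is the fitted concentration of half-maximal effect; compound exposure lasted 40 h at 37 °C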). The following applies: SK-N-SH neuroblastoma cell viability qHTS. The essentials: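 Cells seeded at 1500 per well and incubated 5 hr at 37 °C. Compound added, then 40 hr at 37 °C. CellTiter-Glo added, 20 min at room temperature, luminescence read.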
For assay [6], the target named is Mitogen-activated protein kinase 10 (Mus musculus) (UniProt Q61831). The assay can be described thus: JNK3 AlphaScreen Assay (AID 530; active = well fitted curve in either direction with a large enough effect, not every such curve was filed as active;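 note: kinase came from lysate of stimulated human HepG2 cells; signal reports phosphorylation of biotinylated GST-cJun 1-79 at Ser73 with 10 µM ATP; % is set by controls: 0 for no effect and ±100 for the full control effect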). To be noted: JNK3 lysate, c-Jun phosphorylation; series mostly up to 57.1 µM. An outline of the steps: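 qHTS format: compounds tested as titrations against IL-1beta/TNF-alpha-activated HepG2 lysate JNK3 with biotin-GST-cJun substrate and 10 uM ATP at room temperature. Loss of anti-phospho-cJun AlphaScreen signal indicates inhibition.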

Assay [7] in a line: Cell Viability - N2a (AID 540).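 For activity change, negative = cytotoxicity: plate controls were DMSO alone for no effect and tamoxifen control for full effect.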 Note: nearly all actives have a fitted effect of over 45% in size. Note: potency is the fitted concentration of half-maximal effect. To be noted: N2a mouse neuroblastoma cell viability; activity change, negative = cytotoxicity: at 92.2 µM (top of the series). An outline of the steps:
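Mouse neuroblastoma N2a cells (1500/well) were preincubated 5 hr at 37 °C, then exposed to compounds for 40 hr at 37 °C in complete medium. Viability was read as intracellular ATP by CellTiter-Glo luminescence; AC50 from Hill fits.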

Assay [8] in a line: Cell Viability - NIH 3T3 (AID 541).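 Note: plate controls were DMSO alone for no effect and tamoxifen positive control for full effect; nearly all actives have a fitted effect of over 25% in size.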 The following applies: NIH 3T3 cell viability, qHTS; activity change, negative = cytotoxicity: at 92.2 µM (top of the series). The essentials:
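NIH 3T3 mouse embryo fibroblasts (1000 cells/well) were plated in complete medium and treated with compound for 40 hr at 37 °C. Viability was read as intracellular ATP by CellTiter-Glo luminescence; AC50 values came from Hill-equation fits of concentration-response data.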

Assay [9] is described as follows: Cell Viability - HUV-EC-C (AID 542). Note: % is set by controls: 0 for no effect and ±100 for the full control effect; nearly all actives have a fitted effect of over 35% in size. The following applies: HUV-EC-C endothelial cell viability, qHTS; series mostly up to 92.2 µM. An outline of the steps:
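HUV-EC-C normal human vascular endothelial cells, 1000 cells/well, pre-incubated 5 hr at 37 °C, then exposed to compounds for 40 hr at 37 °C in complete medium. Viability measured as intracellular ATP by CellTiter-Glo luminescence; AC50 from Hill fits.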

Assay [10] in a line: Cell Viability - H-4-II-E (AID 543). Note: nearly all actives have a fitted effect of over 35% in size. Note: potency is the fitted concentration of half-maximal effect. The following applies: H-4-II-E rat hepatoma viability; series mostly up to 92.2 µM. The essentials:
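Rat hepatoma H-4-II-E cells (1500/well) were plated, incubated 5 hr at 37 °C, then exposed to compounds for 40 hr at 37 °C. Cellular ATP was read by CellTiter-Glo luminescence; AC50 came from Hill-equation fits of concentration-response data.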

Assay [11] is described as follows: Cell Viability - SH-SY5Y (AID 544). Note: nearly all actives have a fitted effect of over 55% in size. Note: potency is the fitted concentration of half-maximal effect. The following applies: SH-SY5Y neuroblastoma cell viability; viability change, negative = cytotoxic: at 92.2 µM (top of the series). An outline of the steps:
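Human neuroblastoma SH-SY5Y cells (1500/well) in complete medium were exposed to compounds for 40 hr at 37 °C; intracellular ATP was then quantified by CellTiter-Glo luminescence after 20 min at room temperature. AC50 came from Hill-equation concentration-response fits.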

The nature of assay [12]: Cell Viability - Renal Proximal Tubule (AID 545). Note: nearly all actives have a fitted effect of over 40% in size. Note: potency is the fitted concentration of half-maximal effect. The following applies: renal proximal tubule cells viability, primary cells of rat origin; series mostly up to 91.7 µM. The essentials: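 Cytotoxicity is scored as a concentration-dependent drop in cellular ATP in primary rat renal proximal tubule cells exposed for 40 hr. AC50 derives from Hill modelling.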
Assay [13] can be described thus: Cell Viability - Mesenchymal (AID 546).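 Note: cells exposed to compound for 40 hours before reading.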 Note: potency is the fitted concentration of half-maximal effect. To be noted: mesenchymal cells viability, qHTS; series mostly up to 91.7 µM. The essentials: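 Human kidney mesenchymal cells from normal renal glomeruli, 1000 cells/well, rested 5 hr at 37 °C, then treated 40 hr at 37 °C in complete medium. Cellular ATP read by CellTiter-Glo luminescence; AC50 from Hill-equation fits.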
Assay [14] can be described thus: Cellular Toxicity (caspase-3) Jurkat (AID 655).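 Note: cells exposed to compound for 16 h at 37 °C before reading.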 To be noted: Jurkat caspase-3 activation, luminescence; caspase-3 activation: at 92.2 µM (top of the series), DMSO = 0%, tamoxifen = 100%. An outline of the steps: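 Caspase 3/7 activation is scored as increased luminescence in Jurkat cells cultured with compound for 16 hours in complete medium. AC50 values come from Hill fits of qHTS concentration-response data normalized to DMSO and 100 uM tamoxifen controls.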

Assay [15] in a line: Cellular Toxicity (caspase-3) HUV-EC-C (AID 656).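 Note: cells exposed to compound for 16 h.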 To be noted: HUV-EC-C cells, caspase-3 activation (apoptosis), vehicle = 0, 100 µM tamoxifen = 100%; series mostly up to 92.2 µM. An outline of the steps: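 Read-out: luminescence proportional to caspase 3/7 activity, measured 20 min after adding Caspase-Glo 3/7 reagent. Cells (HUV-EC-C) had received compound for 16 hr at 37°C. Increases relative to DMSO and 100 uM tamoxifen gave concentration-response AC50 values.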

A short description of assay [16]: Cellular Toxicity (caspase-3) SHSY5Y (AID 657).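 Note: cells exposed to compound for 16 hours at 37 °C.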 The following applies: SH-SY5Y caspase-3 activation, DMSO zero, 10 µM staurosporine = 100%; series mostly up to 91.7 µM. An outline of the steps: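 Cells plated and incubated 5 h at 37 °C, dosed over a concentration range, incubated 16 h, then given Caspase-Glo 3/7 reagent for 1 h at room temperature before luminescence reading. Staurosporine (10 uM) defined full stimulation.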

The nature of assay [17]: Cellular Toxicity (caspase-3) BJ (AID 658). The following applies: BJ fibroblasts, luminescence, normalized: DMSO 0%, staurosporine 100%; series mostly up to 91.7 µM. The essentials:
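BJ human foreskin fibroblasts, 1000 cells/well, treated 16 hours at 37 °C in complete medium; caspase 3/7 activity by Caspase-Glo luminescence after 1 hr at room temperature. Normalized to DMSO and 10 uM staurosporine; AC50 from Hill fits.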

Assay [18] in a line: Cellular Toxicity (caspase-3) MRC-5 (AID 659).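 Note: cells exposed to compound for 16 h at 37 °C.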 To be noted: MRC-5 cells, luminescence, normalized: DMSO 0%, 10 µM staurosporine 100%; series mostly up to 91.7 µM. The essentials:
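MRC-5 human normal lung fibroblasts, 1500 cells/well, treated 16 h at 37 °C in complete medium. Caspase 3/7 measured by Caspase-Glo luminescence after 1 h at room temperature. Normalized to DMSO and 10 uM staurosporine; AC50 from Hill fit.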

Assay [19] is described as follows: Cellular Toxicity (caspase-3) HepG2 (AID 654).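 For caspase-3 activation: cells exposed to compound for 16 hours before reading; 0% = DMSO alone and 100% = caspase signal from 100 µM tamoxifen.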 Note: potency is the fitted concentration of half-maximal effect. To be noted: HepG2 caspase-3 activation, luminescence; series mostly up to 92.2 µM. The essentials:
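HepG2 cells (1500/well) in complete medium were treated with compounds for 16 hr at 37 °C. Caspase-3/7 activity was then read as luminescence from peptide-aminoluciferin cleavage. AC50 came from Hill fits, normalized to DMSO and 100 uM tamoxifen.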

Consider `CCOC(=O)C(C)C(C)=O` (configuration not stated), for which the Potency in assay [1], in assay [2], in assay [3], in assay [4] and in assay [5] was > 92 µM each time. Besides, the compound was called inactive in [6], in [15], in assay [16], in assay [17] and in [18]. The activity change, negative = cytotoxicity in [7] was 0.646%. Also, the Potency result in [8], in assay [9], in assay [10], in assay [11], in assay [12] and in assay [13] was “inactive” throughout. The caspase-3 activation in assay [14] was 3.08%.
`CC(C)(C)OCC1CO1` (configuration not stated): the Potency in assay [1], in assay [2], in assay [3], in assay [4] and in assay [5] was > 92 µM each time. The compound was classed as inactive in assay [6], in [15], in [16], in assay [17] and in assay [18]. For the same compound, the activity change, negative = cytotoxicity in [7] is 3.76%. For the same compound, the Potency result in assay [8], in assay [10], in [11], in [13] and in assay [19] was “inactive” throughout. Moreover, the caspase-3 activation in assay [14] is 0.113%.
Regarding `CC1=C(/C=C/C(C)=C/C=C/C(C)=C\C=O)C(C)(C)CCC1`, the Potency is 24.4 µM (active) in assay [1]; 51.9 µM (active) in assay [2]; 66.1 µM (active) in [3]; 39.8 µM (active) in assay [4]; 31.7 µM (active) in [5]; 25.1 µM (active) in assay [7]. The Potency in [10] is 12.6 µM (active); in assay [11], 20 µM (active); in [12], 12.6 µM (active); in assay [13] it was 12.6 µM (active); in [19], 63.1 µM (active). The compound was classed as inactive in [6] and in assay [17]. Also, the activity change, negative = cytotoxicity in assay [8] is -120% (active).
For `NS(=O)(=O)O`, the Potency in [1], in assay [2], in assay [3] and in assay [4] was > 92 µM in each case. For the same compound, the call in assay [6], in [15], in [16], in [17] and in assay [18] was inactive. Moreover, the activity change, negative = cytotoxicity in [7] is -0.868%. Also, the Potency entry in [8], in assay [10], in assay [11], in assay [12], in assay [13] and in assay [19] was “inactive” in each case. Further, the caspase-3 activation in assay [14] was 0.859%.
For `COc1ccc(OC)cc1`, the Potency in assay [1], in [2] and in assay [5] was > 92 µM each time. The compound was classed as inactive in assay [6], in assay [15], in [16], in [17] and in assay [18]. The Potency entry in assay [8], in assay [10], in assay [11], in assay [12], in assay [13] and in [19] was “inactive” in each case. Moreover, in assay [14], the caspase-3 activation is 0.323%.
Take `CCCCOCCOCCOCCCC`: the Potency in [1], in assay [2], in [4] and in [5] was > 92 µM each time. The compound was called inactive in assay [6], in [15], in assay [16] and in assay [18]. For the same compound, the activity change, negative = cytotoxicity in assay [7] was 3.3%. The Potency entry in [8], in assay [9], in assay [10], in assay [11], in [12] and in assay [13] was “inactive” each time. Besides, the Potency result in assay [19] is “inactive”. Besides, in assay [14], the caspase-3 activation is 0.193%.
Regarding `Nc1c(Cl)cc(Cl)cc1Cl`, the Potency in [1], in assay [2], in [3], in [4] and in assay [5] was > 92 µM each time. Also, the compound was classed as inactive in assay [6], in [15], in [16], in assay [17] and in [18]. In assay [7], the activity change, negative = cytotoxicity was -11.7%. The Potency result in [8], in assay [9], in assay [10], in assay [11], in [12] and in [13] was “inactive” throughout. Further, the Potency result in [19] was “inactive”. The caspase-3 activation in [14] is 1.83%.
